From PubChem BioAssay (NCATS)
Results filed as inconclusive are left out. Entries that show only a call come without a potency. Calls of active or inactive are those of the source. Calls come from the whole dose curve; as a rule, active = well fitted inhibition curve with a large enough effect in the main read-out, with a control signal flat (not every such curve was filed as active); inconclusive = small, poorly fitted or top-dose-only effect, or effect the other way, or a change in a side signal; inactive = no such curve, though single readings can be large or run the other way.

Assay: Nrf2 qHTS screen for inhibitors: Validation (AID 493153)
Settings: A549 ARE-Fluc reporter, 18-24 h; Potency: luciferase luminescence; viability change: measured here: cytotoxicity max response; luciferase luminescence, at 46.1 µM (top of the series)
How it was run: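 A549 ARE_Fluc, 5% FBS OPTI-MEM; cpd titration, 18-24 h, 37°C/5% CO2. Read 1: CellTiter-Fluor (Ex 405/Em 525), cytotox. Read 2: luciferase lum, Nrf2 activity.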

Structure (SMILES)	Potency	viability change [%]
NC/C=C\C(=O)O	inactive	-0.476
N#CC(C#N)=C(N)/C(C#N)=C/c1ccc(O)cc1	inactive	1.78
C=CC1(C)CC(=O)C2(O)C(C)(O1)C(OC(C)=O)C(O)C1C(C)(C)CCC(O)C12C (stereo unspecified)	inactive	4.77
Nc1ncnc2c1ncn2C1CCCC1	inactive	4.78
Cc1cccc(C2CN(C)CCc3c2cc(O)c(O)c3Cl)c1 (stereo unspecified)	inactive	-5.5
Cc1nc2c(OCc3ccccc3)cccn2c1CC#N	inactive	-7.51
OC[C@H]1NC[C@@H](O)[C@@H]1O	inactive	4.02
O=C(O)c1ccccc1Nc1cccc(OCc2ccc3ccccc3n2)c1	inactive	-13.9
Nc1ccc(N2C(=O)c3ccccc3C2=O)c(Cl)c1	inactive	-6.09
CCCCOc1cc(CC2CNC(=O)N2)ccc1OC (stereo unspecified)	inactive	4.87
O=[N+]([O-])c1cccc2cn[nH]c12	inactive	-18.2
NCCS(=O)O	inactive	6.69
Cn1ccnc1	inactive	2.46
NC1C=CC=C(C(=O)O)C1 (stereo unspecified)	inactive	17.7
NCCNS(=O)(=O)c1cccc2c(Cl)cccc12	inactive	-10.5
Nc1ccc(-c2nc3ccc(-c4nc5ccc(N)cc5[nH]4)cc3[nH]2)cc1	inactive	-10.2
Oc1cc2c(cc1O)C(c1ccccc1)CNCC2 (stereo unspecified)	inactive	-2.55
O=C(O)C1CCNCC1	inactive	-14.4
CCN(CC)CCOC(=O)c1cc(Cl)c(N)cc1OC	inactive	2.46

Structure (SMILES)	Potency	viability change [%]
CC1=C(C(=O)O)N2C(=O)[C@@H](NC(=O)C(N)C3=CCC=CC3)[C@H]2SC1 (stereo partly specified)	inactive	3.51
CCCCS(=N)(=O)CC[C@H](N)C(=O)O (stereo partly specified)	inactive	0.751
CSC(=N)N	inactive	-21.7
O=C(O)C1CCCNC1 (stereo unspecified)	inactive	1.96
O=C1C2C=CC=CC2=NC(=S)N1CCN1CCC(=C(c2ccc(F)cc2)c2ccc(F)cc2)CC1 (stereo unspecified)	inactive	6.28
CC(=O)[C@H]1CCC2C3CC=C4C[C@@H](OS(=O)(=O)O)CC[C@]4(C)C3CC[C@@]21C (stereo partly specified)	inactive	2.24
OC[C@H]1O[C@@H](n2cnc3cncnc32)[C@H](O)[C@@H]1O	inactive	10.1
NC1CCN(O)C1=O (stereo unspecified)	inactive	4.05
O=c1ccn([C@@H]2O[C@H](COP(=O)(O)OP(=O)(O)O)[C@@H](O)[C@H]2O)c(=O)[nH]1	inactive	3.88
OCC1NCC(O)C(O)C1O (stereo unspecified)	inactive	-2.29
COC(=O)C(N)Cc1ccc(Cl)cc1 (stereo unspecified)	inactive	9.57
CSC(N)=NCCC[C@H](N)C(=O)O	inactive	-16.2
CN1C2CCC1CC(OC(c1ccccc1)c1ccccc1)C2 (stereo unspecified)	inactive	-14.9
COc1cc(CC(=O)O)ccc1O	inactive	3.47
COc1cc(N)c(Cl)cc1C(=O)OCCN1CCCCC1	inactive	-3.02
NCCCNCCCCNCCCN	inactive	-11.3
O=c1oc(Cl)c(Cl)c2ccccc12	inactive	-4.81
Cn1cc(C(=O)OCC2CCN(CCNS(C)(=O)=O)CC2)c2ccccc21	inactive	-0.747
CC(C)(CO)Cc1cc(C(C)(C)C)c(O)c(C(C)(C)C)c1	inactive	10.3
